Bioassay records: PubChem, several laboratories
Sampled rows, rich in hits. Any-hit rate of the full collection: about 3.5%.
BoNT-F LC inh: inhibitors of Botulinum neurotoxin F light chain protease | Multiplex microsphere protease cleavage assay, flow cytometry | AID 588497 | inhibition, % at 10 µM | 360,000 compounds, 0.22% hits; in the data active means inhibition above about 35%, passing the limit was not always enough; inconclusive means no clear call, values can overlap the other calls; further: plate controls were buffer without enzyme for full effect and enzyme alone for no effect
BoNT-A LC inh2: BoNT A light chain protease inhibition; multiplex microsphere protease substrate cleavage, flow cytometry; inhibition, % at 10 µM; 360,000 compounds, 0.17% hits; further: plate controls were buffer without enzyme for full effect and enzyme alone for no effect
Anthrax LF prot: anthrax lethal factor protease inhibition. inhibition, % at 10 µM. 360,000 compounds, 0.12% hits. P15917. multiplex microsphere protease cleavage assay, LF. AID 588501; further: plate controls were buffer without enzyme for full effect and enzyme alone for no effect
Target sequence (P15917 whole entry, looked up): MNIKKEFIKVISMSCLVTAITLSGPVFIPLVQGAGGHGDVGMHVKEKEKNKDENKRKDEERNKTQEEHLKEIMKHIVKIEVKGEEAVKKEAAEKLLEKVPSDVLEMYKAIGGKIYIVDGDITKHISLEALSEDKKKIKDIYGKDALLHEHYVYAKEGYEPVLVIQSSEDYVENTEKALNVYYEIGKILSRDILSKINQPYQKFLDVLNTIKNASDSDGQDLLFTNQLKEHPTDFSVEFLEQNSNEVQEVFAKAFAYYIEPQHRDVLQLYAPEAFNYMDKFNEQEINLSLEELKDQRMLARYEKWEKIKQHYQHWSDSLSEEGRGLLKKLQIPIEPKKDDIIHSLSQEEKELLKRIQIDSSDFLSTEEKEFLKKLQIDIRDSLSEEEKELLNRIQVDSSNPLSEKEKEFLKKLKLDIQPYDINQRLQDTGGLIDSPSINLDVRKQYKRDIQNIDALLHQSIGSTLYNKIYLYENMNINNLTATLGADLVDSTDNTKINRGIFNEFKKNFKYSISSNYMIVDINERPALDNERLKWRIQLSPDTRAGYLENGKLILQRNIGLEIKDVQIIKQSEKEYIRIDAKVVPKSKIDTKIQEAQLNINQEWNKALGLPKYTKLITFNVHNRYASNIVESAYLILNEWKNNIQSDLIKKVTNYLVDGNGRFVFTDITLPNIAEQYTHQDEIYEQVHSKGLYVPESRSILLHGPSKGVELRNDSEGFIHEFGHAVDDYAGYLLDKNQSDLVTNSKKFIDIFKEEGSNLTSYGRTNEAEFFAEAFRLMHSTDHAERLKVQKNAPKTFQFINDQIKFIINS
SARS 3CLpro inh: SARS-CoV 3CLpro protease inhibition | P0C6X7 | recombinant SARS-CoV 3CLpro, quenched FRET peptide cleavage | inhibition, % at 6 µM | 290,000 compounds, 0.14% hits | AID 1706; in the data active means inhibition above about 12%
Bead autofluor: compound fluorescence in toxin protease inhibitor counterscreen; compound autofluorescence counterscreen, microsphere flow cytometry; active compounds read high; fluorescence intensity (no concentration beside the values); 360,000 compounds, 3.1% hits; in the data active means fluorescence intensity above about 16000; inconclusive means no clear call, values can overlap the other calls
Active calls of the source: *; ? = inconclusive; / = no result shown. Unless noted, no stated cut-off is given here; in the data, active means inhibition above about 30%; inconclusive means no clear call, values can overlap the other calls; inactive means below that.

SMILES	BoNT-F LC inh	BoNT-A LC inh2	Anthrax LF prot	SARS 3CLpro inh	Bead autofluor
O=C(CCN1C(=O)C2C3C=CC(C3)C2C1=O)Nc1ccccc1 (centres undefined)	-11	-1	-1	-2	2021
CN(CC(=O)Nc1ccccc1Br)C(=O)CNC(=O)c1ccc2c(c1)OCO2	-12	2	0	/	?
O=C1C(=O)c2cccc3cccc1c23	2	1	-2	1	2088
O=C(Nc1ccn(Cc2c(F)c(F)cc(F)c2F)n1)c1ccc(COc2cc(Cl)ccc2Cl)o1	4	3	-2	3	22103*
O=S(Cc1ccc(Br)cc1)Cc1nnc(SCc2c(Cl)cccc2Cl)n1-c1ccccc1 (centres undefined)	-1	0	-2	5	11794
O=[N+]([O-])c1cc2cccnc2c2ncccc12	/	/	/	6	/
O=C(NC(=S)Nc1ccccc1O)c1cccnc1	18	0	-2	0	3688
C=CCN(CC=C)c1cnn(-c2nc3ccccc3[nH]2)c(=O)c1Cl	-2	-3	-2	2	21324*
Cc1cccc(NC(=O)c2ccc(NS(=O)(=O)c3cccc4cccnc34)cc2)c1	?	-3	15	/	4620
COc1cc(Sc2ccc(C)cc2)c(OC)cc1N	-48	22	-9	7	2436
COCCNC(=O)CN1CCC(NC(=O)Nc2ccc(C(F)(F)F)cc2)CC1	-5	-1	-3	-3	23251*
CCOC(=O)C(CCSC)NC(=O)CN (centres undefined)	-2	0	-1	1	22429*
O=C(Nc1nc2c(s1)CN(Cc1ccccc1)CC2)C1CCC1	-3	12	5	-4	6373
CSc1ccc(S(=O)(=O)N(C)Cc2ccccc2)cc1	6	-1	1	7	4880
Cc1c(C(=O)N2CCCc3ccccc32)oc2ccc(S(=O)(=O)N3CCOCC3)cc12	-6	-2	-1	1	16777*
C#CCOc1cc(C2C3=C(COC3=O)Nc3cc4c(cc32)OCO4)ccc1OC (centres undefined)	-2	0	1	0	2029
CCCSc1cc(=O)n(-c2ccccc2)nc1C(=O)OCC	-2	0	3	-9	22530*
CN(Cc1ccccc1)Cc1nc2c(c(=O)n(C)c(=O)n2C)n1Cc1ccc(F)cc1	0	0	-2	2	23112*
O=C(O)c1ccc2c(c1)C(=O)N(CCc1ccccc1)C2=O	?	4	16	-4	4180
COc1nc(N)c(S(=O)(=O)c2ccccc2)cc1C#N	1	?	0	1	22871*
C=CCn1c(SCC(=O)NCC2CCCO2)nc2scc(-c3ccco3)c2c1=O (centres undefined)	4	?	0	-1	22083*
CC(=O)NC12CC3CC(CC(CC(=O)O)(C3)C1)C2	5	3	1	1	21352*
COCCNC(=O)CSc1nc2cc(OC)c(OC)cc2c(=O)n1Cc1ccc(OC)cc1	0	?	-1	0	22751*
CCCC1CC(C)(c2csc(Nc3ccc(OCC)cc3)n2)OC1=O (centres undefined)	0	-1	-6	6	11400
CN1C(=O)CC(N2CCN(c3ccc(Cl)c(Cl)c3)CC2)C1=O (centres undefined)	2	0	0	-1	16251*
SMILES	BoNT-F LC inh	BoNT-A LC inh2	Anthrax LF prot	SARS 3CLpro inh	Bead autofluor
CCOc1ccc(N(Cc2cc3ccc(C)cc3[nH]c2=O)S(C)(=O)=O)cc1	3	2	-1	4	22539*
COc1ccccc1N=c1scc(-c2ccc3c(c2)NC(=O)CO3)n1CC1CCCO1 (centres undefined)	-12	-1	-1	-1	3192
CN1/C(=C\C=C2/SC(=S)N(CC(=O)O)C2=O)C(C)(C)c2ccccc21	-10	7	-1	-18	2717
Cc1ccc(CNC(=O)CCn2nc(-c3ccc(Cl)cc3)ccc2=O)cc1	0	2	-2	-3	18881*
Cn1c(COc2ccccc2)nnc1SCC(=O)Nc1ccc(N2CCOCC2)c(Cl)c1	-5	?	-4	-2	17200*
COc1ccccc1-c1nnc(NC(=O)c2ccc(S(=O)(=O)N3CCOCC3)cc2)o1	-1	0	-1	10	5725
CCN(CC)C(=O)c1cc(-c2ccc(Br)cc2)on1	1	1	1	0	23321*
CCc1cc(C(=O)NNC(=S)Nc2cccc(C)c2)cs1	-7	-5	1	-2	21356*
CC(=O)NC(c1ccccc1)c1nc(-c2cccc(C(F)(F)F)c2)cs1 (centres undefined)	-5	-1	-8	/	3857
Cc1nc2nc(CCc3ccccc3)nn2c(C)c1Cl	15	2	1	-4	9302
Cc1ccc(OCC(=O)Nc2ccc3c(c2)nc2n3CCOC2)cc1	-1	?	-11	-4	20169*
CCCCNC(=O)Nc1ccc2c(c1)N(C)C(=O)c1ccccc1S2	-16	-3	-4	8	3491
O=c1[nH]cnc2sc3c(c12)CCCCC3	2	-1	-4	2	3760
C=CCSc1nnc(-c2ccc(Cl)cc2Cl)o1	-4	-4	-8	-2	17125*
O=C(Nc1ccc(Cl)c(Cl)c1)c1csc(-c2ccccc2)n1	-3	0	-3	2	16273*
CCOC(=O)C(O)(c1ccc(NC(=O)NC2CCCCC2)cc1)C(F)(F)F (centres undefined)	-1	1	-1	6	23646*
O=S1(=O)CCC(NS(=O)(=O)/C=C/c2ccccc2)C1 (centres undefined)	0	1	0	-5	22642*
COc1cc2c(cc1OC)C1(Nc3c-2c(C)nn3-c2ccccc2)C(=O)Nc2ccccc21 (centres undefined)	-7	2	2	-3	3287
Cc1ccc(N2CC(C(=O)Nc3nnc(SCCC4OCCO4)s3)CC2=O)cc1 (centres undefined)	3	1	-9	-1	5371
Cc1ccc(Cl)cc1NC(=O)c1cccc(OC(F)F)c1	5	8	-4	4	20132*
Cc1ccc(S(=O)(=O)N(C)c2ccccc2)cc1	2	0	-1	7	3796
CN(C)CCOCCP(=O)(c1ccccc1)c1ccccc1	4	1	2	-1	23350*
COc1ccc(NC(=O)CN(C)C(=O)c2cc3c(s2)CCC3)cc1	4	-3	-2	/	6946
CCOC(=O)c1ccc(NC(=O)Nn2cnnc2)cc1	0	-2	3	-4	6519
O=C(Nc1ccc(Br)cc1)c1cccnc1N1CCCCC1	5	8	-8	-1	21086*
O=C(c1ccccc1F)N1CCCc2ccccc21	34	0	-4	-5	3543
Nc1c(NC2CCCCC2)c2ccccc2oc1=O	2	3	-1	0	22176*
COc1ccc(S(=O)(=O)N(C)CC(=O)N2CCC(C(N)=O)CC2)cc1Cl	-5	?	0	-1	21013*
